The values that follow come from PubChem BioAssay AID1345085 (National Center for Advancing Translational Sciences (NCATS), 2018).

Inconclusive results are not listed. The source made the active and inactive calls. Calls follow the shape of the dose curve; as a rule, active = well fitted cell-killing curve with a large enough effect; inconclusive = small, poorly fitted or top-dose-only effect, or effect the other way; inactive = no such curve, though single readings can be large or run the other way.
% is scaled to controls: 0 for no effect and ±100 for the full control effect; potency is read from the fitted curve at half-maximal effect.

This assay deals with JEG-3. The assay is described as follows: Confirmatory qHTS for gynecologic anti-cancer compounds from libraries of approved drugs and bioactive compounds. Also: nearly all actives have a fitted effect of over 55% in size. To be noted: gynecologic cancer cell panel viability, ATPlite luminescence, 48 h; series mostly up to 57.6 µM; activity change, negative = viability loss: at the top concentration. The method, boiled down:
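Cells (1,000/well) plated 16 h, then exposed 48 h at 37 °C to 11 concentrations (1:3) from 57.5 uM to 0.977 nM. Viability by ATPlite luminescence after 15 min; IC50 derived, with HEK 293T used for selectivity index.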
For the molecule `O=C(O)Cc1ccccc1`, the “activity change, negative = viability loss” value is 3.89% (inactive).
On to `C=C(C)[C@H]1Cc2c(ccc3c2O[C@@H]2COc4cc(OC)c(OC)cc4[C@@H]2C3=O)O1`, for which the Potency is 27.3 nM (active).
Regarding `C/C=C(/C)C(=O)O[C@H]1C(C)=C2[C@H]([C@@H]1OC(=O)CCCCCCC)[C@@](C)(OC(C)=O)C[C@H](OC(=O)CCC)[C@@]1(O)[C@H]2OC(=O)[C@@]1(C)O`, the Potency is 54.4 nM (active).
In the case of `CCC(=O)O[C@H]1CC[C@H]2[C@@H]3CCC4=CC(=O)CC[C@]4(C)[C@H]3CC[C@]12C`, the “activity change, negative = viability loss” value is -32.1% (inactive).
`C[C@H]1CCC/C=C/C2C[C@H](O)C[C@H]2[C@H](O)/C=C/C(=O)O1` (some centres undefined): the Potency was 344 nM (active).
Turning to `C[C@]12CC[C@H]3[C@@H](CCC4=CC(=O)CC[C@@H]43)[C@@H]1CC[C@@H]2OC(=O)CCc1ccccc1`, the “activity change, negative = viability loss” value is 10% (inactive).
With `Cc1sc2c(c1C)C(c1ccc(Cl)cc1)=NC(CC(=O)OC(C)(C)C)c1nnc(C)n1-2` (centres undefined), the Potency is 1930 nM (active).
With `CCOc1ccccc1-n1c(C(C)N2CCN(C(=O)COc3ccc(Cl)cc3)CC2)nc2ccccc2c1=O` (centres undefined), the Potency is 10900 nM (active).
For the molecule `CCN1CCN(C(=O)Cc2ccc(Nc3ncc(F)c(Nc4ccc(C(=O)Nc5ccccc5Cl)cc4)n3)cc2)CC1`, the “activity change, negative = viability loss” value is -5.82% (inactive).
